{"source": "the supplement of paper PMC6555819", "data": [{"test_system": "VDR:RXRa (NR concentration 270 nM, RXRa partner concentration 90 nM)", "test": "PBM binding z-score (relative to random genomic background probes); higher = stronger binding; sequences stand for … in GC…GCGATTGACAGCGTAGAATGAAGG", "protocol": "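Protein-binding microarray (Agilent 4x180K custom design, double-stranded 60-nt probes: 5' GC cap, 34-nt variable region, 24-nt constant primer region; full probe sequence given). Purified or IVT nuclear receptor:RXRα heterodimers (3:1 NR:RXRα, mostly 270:90 nM) or homodimers were incubated for 1 h in PBS with 2% milk and no ligand, then detected with Alexa488 antibodies. Fluorescence from o1-orientation probes (~5 replicates averaged) was converted to z-scores against 500 random hg19 background probes. Variable regions are seed direct-repeat (DR0–DR5) sites, all their single-nucleotide variants and half-site ablations.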", "values": [{"sequence": "CCGACTGGGGCAATGGTTACCATACTCAGTACGA", "PBM binding z-score": -0.604}, {"sequence": "TCGAGTTGGTTAGTCGGGGCATTCAGCCAACATA", "PBM binding z-score": 0.43}, {"sequence": "TCATGTAGGTAAAAGGTGAAAGTCGGTGTGGTAA", "PBM binding z-score": 1.57}, {"sequence": "GGAACGAGGGCAAGTTAATAGCAGAGTTTGATGG", "PBM binding z-score": 0.803}, {"sequence": "TTACCAAGGTGAGCTGAGGTCGTGGATCCAACTC", "PBM binding z-score": 3.37}, {"sequence": "TGAATGAGGTTTTAAGATCAGGGAACGTTGCAAA", "PBM binding z-score": -0.241}, {"sequence": "CCAGACGGGTGAAAGGTAACTCAGTCTGGTACGC", "PBM binding z-score": 0.319}, {"sequence": "CAAACTAGGTCAGGAAAGGTCAAAGTCGAATGAC", "PBM binding z-score": 6.31}, {"sequence": "GTGACTGGGGCAAAGCAGGTTACCATAAGGTTGG", "PBM binding z-score": 0.488}, {"sequence": "ACTATTAGTTGAGAAGAGGGCAACCGATAGGTTG", "PBM binding z-score": 0.507}, {"sequence": "ACAGACAGGTGAGTGAAGGTAACTCGGCTGGACG", "PBM binding z-score": -0.336}, {"sequence": "CCTAGCAGGCCAGGGTCACTGAAGCATTTCGCTT", "PBM binding z-score": 2.68}, {"sequence": "TCTTGTAGATCAAGCAGGTTAAGAAAGCCTGAGT", "PBM binding z-score": 0.61}, {"sequence": "TTGCCAAGGTGAAGGTCGTTGATCCCTCTGTAGA", "PBM binding z-score": 1.08}, {"sequence": "GCGAGCAGGCCATTTGGGTCACTCAATGACGGGC", "PBM binding z-score": 0.881}, {"sequence": "GATACTGGGTCAGCTAGAGGCCAGAGTATGGAAA", "PBM binding z-score": 0.938}, {"sequence": "CCTACTGGGCCTCGAAAGGTCATTGATTCAGTGA", "PBM binding z-score": 3.34}, {"sequence": "CATCGGAGGACAGAAGGTCAGAGCTGTCCGCTTT", "PBM binding z-score": 1.06}, {"sequence": "GCTAGTTGGTCAGTAAAAGGTCAGACACCGGTCG", "PBM binding z-score": 2.38}, {"sequence": "ACTAGCAGGCCTAGTTTGGGTCACTCAAACAAAG", "PBM binding z-score": -0.0369}, {"sequence": "ACTATTAGTTGAGACGAGGGCATCCGATAGGTTG", "PBM binding z-score": 0.918}, {"sequence": "CAAACTAGGTCACCTGAAGGTCAAAGTCCGCATG", "PBM binding z-score": 5.59}, {"sequence": "ATCTCTAGGTACAGTTCAGTGAAAGATCGATAGA", "PBM binding z-score": 1.12}, {"sequence": "TCTTGTAGACCAATAGAGGTTAAGAAAGTGCGCT", "PBM binding z-score": 1.82}, {"sequence": "TCTTGTAGATCAGAAGGTTAAGAAAGCTGGCCAA", "PBM binding z-score": 0.671}, {"sequence": "ATCGATAGGTCGACGAGGTGAGTATACACCGTTT", "PBM binding z-score": 2.96}, {"sequence": "TTACCCAGGTGAGCTGAGGTCGTTGATCCAACTC", "PBM binding z-score": 2.93}, {"sequence": "CCTCGGAGGACGACAGGAGGTCAGAGCTGCCAGA", "PBM binding z-score": 1.44}, {"sequence": "ACTAGTTGGTGAGCTGAGGTCACACACAATTCGG", "PBM binding z-score": 3.55}, {"sequence": "TGAATGACGTTATAAGATCAGGGAACGTTGCAAA", "PBM binding z-score": 0.104}, {"sequence": "CCGCCTGGGGCAAGGTTACCATAACGCACAGCCA", "PBM binding z-score": 0.149}, {"sequence": "TTACCAAGGTGTAGGTCGTTGATCCCTCTGTAGA", "PBM binding z-score": 0.256}, {"sequence": "TTACCAAGGTGAAAGGTCGTCGATGCACGCCTTG", "PBM binding z-score": 3.09}, {"sequence": "ATTTGTAGGTTAGCTGGGGTCATTCAGACTAGGC", "PBM binding z-score": 6.42}, {"sequence": "GATACAGGGTCAGCTAGAGGCCAGAGTGTGGAAA", "PBM binding z-score": 3.39}, {"sequence": "CCGACTGGGGCAAAGGTTGCCATACTCAGTACGA", "PBM binding z-score": 0.133}, {"sequence": "TCTAGCAGGCCCGAGGGTCACTCAAGAGGTACGG", "PBM binding z-score": 1.14}, {"sequence": "CCTTACGGGGCAAGGTTATAGCACGGGTGGTACG", "PBM binding z-score": 0.0431}, {"sequence": "GCACCAAGGTGAATAGGTCGTTGATGAGTAGGCG", "PBM binding z-score": 0.503}, {"sequence": "CTCGAAAGGTCGTTCTCAGGTGAGTATACCAAAC", "PBM binding z-score": 3.95}]}]}
